About 79,000 compounds went through this panel and 15% of them were active in at least one assay; those are over-represented in the sample as a whole. Activity calls are given as the source filed them. Cut-off read from the data, not from the text of the source: active = growth inhibition above about 70%; inactive = the rest.
Tests used:
[1] = NCI Yeast Anticancer Drug Screen. Data for the rad52 strain (AID 147);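 note: 0% = growth of vehicle-treated control cultures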; conditions: S. cerevisiae rad52 mutant growth inhibition, hits give high values
Outline: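 Inhibition of yeast growth, referenced to vehicle controls, was the measured output for a strain with defective DNA damage repair.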

[2] = NCI Yeast Anticancer Drug Screen. Data for the wt1 strain (AID 149);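 note: 0% = growth of vehicle-treated wt1 cultures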; conditions: S. cerevisiae wt1 strain (SPY 50644) growth inhibition, hits give high values
Outline: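 Vehicle-normalised growth inhibition; strain wt1; compound exposure.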

[3] = NCI Yeast Anticancer Drug Screen. Data for the mgt1 strain (AID 153); conditions: S. cerevisiae mgt1 mutant growth inhibition, hits give high values
Outline: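 In the mgt1 strain, test compounds were added and growth inhibition was determined relative to vehicle-treated controls.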

[4] = NCI Yeast Anticancer Drug Screen. Data for the rad50 strain (AID 155);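 note: 0% = growth of vehicle-only cultures of the same strain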; conditions: S. cerevisiae rad50 strain growth inhibition, hits give high values
Outline: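 A DNA repair-deficient yeast mutant serves as the test organism; compound-induced growth inhibition is calculated against vehicle-treated cells.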

[5] = NCI Yeast Anticancer Drug Screen. Data for the mec2-1 strain (AID 157); conditions: S. cerevisiae mec2-1 strain, hits give high values
Outline: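 Each compound was tested on mec2-1 yeast, a strain altered in DNA damage repair or cell cycle control. Growth inhibition is reported relative to vehicle.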

[6] = NCI Yeast Anticancer Drug Screen. Data for the rad14 strain (AID 159);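 note: 0% = growth of vehicle-treated control cultures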; conditions: S. cerevisiae rad14 strain growth inhibition, hits give high values
Outline: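 Vehicle-treated cultures served as the baseline for growth inhibition of a DNA repair-mutant yeast strain exposed to each compound.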

[7] = NCI Yeast Anticancer Drug Screen. Data for the sgs1 mgt1 strain (AID 161);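 note: 0% = growth of cultures given vehicle only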; conditions: S. cerevisiae sgs1 mgt1 strain, hits give high values
Outline: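 Read-out: growth inhibition vs vehicle controls. Cells: mutant yeast strain deficient in DNA damage repair.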

[8] = NCI Yeast Anticancer Drug Screen. Data for the CLN2oe strain (AID 163);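 note: 0% = growth of vehicle-only control cultures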; conditions: S. cerevisiae CLN2oe strain, hits give high values
Outline: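 First, the altered yeast strain was treated with each compound; second, its growth was measured; finally, inhibition was derived by comparison with vehicle controls.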

[9] = NCI Yeast Anticancer Drug Screen. Data for the cln2 rad14 strain (AID 165);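 note: 0% = growth equal to vehicle treated cultures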; conditions: S. cerevisiae cln2 rad14 strain, hits give high values
Outline: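 Test compounds were added to cln2 rad14 yeast cultures; inhibition of growth was then determined by comparison with vehicle treatment.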

[10] = NCI Yeast Anticancer Drug Screen. Data for the bub3 strain (AID 167); conditions: S. cerevisiae bub3 mutant strain, hits give high values
Outline: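 Inhibition values come from growth of compound-treated mutant yeast normalised to vehicle-treated controls.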

[11] = NCI Yeast Anticancer Drug Screen. Data for the wt2 strain (AID 169);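 note: 0% = growth of vehicle-treated yeast cultures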; conditions: S. cerevisiae wt2 strain growth inhibition, hits give high values
Outline: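 The panel's yeast strains carry defined changes in DNA repair or cell cycle genes. Each strain is grown with compound, and growth loss is scored relative to vehicle.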

[12] = NCI Yeast Anticancer Drug Screen. Data for the mlh1 strain (AID 171);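 note: 0% = growth of vehicle-treated control cultures of the same strain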; conditions: S. cerevisiae mlh1 strain growth inhibition, hits give high values
Outline: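 Inhibition values reflect reduced yeast growth in the presence of compound, referenced to vehicle controls, using a strain chosen for its alteration in DNA repair or cell cycle control.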

[13] = NCI Yeast Anticancer Drug Screen. Data for the sgs1 strain (AID 173);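 note: 0% = growth of vehicle-only control cultures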; conditions: S. cerevisiae sgs1 mutant, hits give high values
Outline: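 Vehicle-treated cultures served as reference for growth inhibition of a yeast strain altered in DNA damage repair or cell cycle control after compound exposure.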

[14] = NCI Yeast Anticancer Drug Screen. Data for the mlh1 rad18 strain (AID 175); conditions: S. cerevisiae mlh1 rad18 strain growth inhibition, hits give high values
Outline: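 Inhibition values reflect reduced growth of mutant yeast versus vehicle-treated controls following compound exposure; the mutations affect DNA damage repair.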

[15] = NCI Yeast Anticancer Drug Screen. Data for the rad18 strain (AID 177); conditions: S. cerevisiae rad18 mutant growth inhibition, hits give high values
Outline: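 Steps: expose repair-mutant yeast to compound; measure growth; express as inhibition relative to vehicle control.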

[16] = NCI Yeast Anticancer Drug Screen. Data for the rad50EPP+ strain (AID 151);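 note: 0% = growth of vehicle-treated control cultures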; conditions: S. cerevisiae rad50 mutant strain, hits give high values
Outline: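 Genetically defined yeast (rad50EPP+, DNA damage repair alteration) is grown with compound, and inhibition of growth is expressed relative to vehicle-treated controls.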

[17] = at 5.0 µM (retest, dose inferred, filed as 0.5)
[18] = at 50.0 µM (retest, dose inferred, filed as 5.0)

Measured: growth inhibition

CN1CCN(C(=O)/C=C/C(=O)c2ccccc2)CC1
active: [1]; at 100.0 µM 86% | [2]; at 100.0 µM 87% | [3]; at 33.0 µM 79% | [3]; at 100.0 µM 95% | [4]; at 50.0 µM 93.3% | [4]; at 100.0 µM 90% | [5]; at 50.0 µM 95% | [5]; at 100.0 µM 94% | [6]; at 100.0 µM 87% | [7]; at 50.0 µM 95.5% | [8]; at 100.0 µM 76% | [9]; at 50.0 µM 72.8% | [10]; at 33.0 µM 80% | [10]; [18] 91% | [10]; at 50.0 µM 82.5% | [10]; at 100.0 µM 90% | [11]; at 33.0 µM 76% | [11]; at 100.0 µM 93% | [12]; at 33.0 µM 85% | [12]; at 100.0 µM 96% | [13]; at 33.0 µM 84% | [13]; at 100.0 µM 95% | [14]; at 50.0 µM 97.5% | [15]; at 33.0 µM 84% | [15]; at 100.0 µM 95%
inactive: [1]; at 1.2 µM 4% | [1]; at 3.7 µM 11% | [1]; at 11.0 µM 24% | [1]; at 33.0 µM 63% | [2]; at 1.2 µM 4% | [2]; at 3.7 µM 12% | [2]; at 11.0 µM 24% | [2]; at 33.0 µM 47% | [3]; at 1.2 µM 2% | [3]; at 3.7 µM 10% | [3]; at 11.0 µM 34% | [4]; at 1.2 µM -3% | [4]; at 3.7 µM -8% | [4]; [17] 9% | [4]; at 11.0 µM 23% | [4]; at 33.0 µM 69% | [4]; [18] -3% | [5]; at 1.2 µM 2% | [5]; at 3.7 µM 12% | [5]; [17] -3% | [5]; at 11.0 µM 35% | [5]; at 33.0 µM 67% | [5]; [18] -3% | [6]; at 1.2 µM 9% | [6]; at 3.7 µM 12% | [6]; at 11.0 µM 20% | [6]; at 33.0 µM 40% | [7]; [17] 6% | [7]; [18] -9% | [8]; at 1.2 µM 3% | [8]; at 3.7 µM 6% | [8]; at 11.0 µM 15% | [8]; at 33.0 µM 36% | [9]; [17] 39% | [9]; [18] -10% | [10]; at 1.2 µM -3% | [10]; at 3.7 µM 3% | [10]; [17] 7% | [10]; at 11.0 µM 28% | [11]; at 1.2 µM 1% | [11]; at 3.7 µM 10% | [11]; at 11.0 µM 36% | [12]; at 1.2 µM -1% | [12]; at 3.7 µM 12% | [12]; at 11.0 µM 35% | [13]; at 1.2 µM 5% | [13]; at 3.7 µM 15% | [13]; at 11.0 µM 42% | [14]; [17] -5% | [14]; [18] 7% | [15]; at 1.2 µM 2% | [15]; at 3.7 µM 11% | [15]; at 11.0 µM 38%

Cc1cc2cc3cc(C)c(N)cc3nc2cc1N
active: [1]; at 33.0 µM 77% | [1]; at 100.0 µM 96% | [2]; at 100.0 µM 89% | [16]; at 33.0 µM 71% | [16]; at 100.0 µM 84% | [4]; [17] 94% | [4]; at 33.0 µM 86% | [4]; [18] 99% | [4]; at 50.0 µM 81.8% | [4]; at 100.0 µM 96% | [5]; [17] 78% | [5]; at 33.0 µM 82% | [5]; [18] 98% | [5]; at 50.0 µM 75.5% | [5]; at 100.0 µM 97% | [6]; at 33.0 µM 70% | [6]; at 100.0 µM 92% | [7]; [18] 98% | [7]; at 50.0 µM 85.2% | [8]; at 100.0 µM 83% | [10]; [18] 96% | [10]; at 50.0 µM 77.8% | [10]; at 100.0 µM 92% | [11]; at 100.0 µM 94% | [12]; at 33.0 µM 79% | [12]; at 100.0 µM 95% | [13]; at 100.0 µM 91% | [14]; [17] 94% | [14]; [18] 99% | [14]; at 50.0 µM 81.8% | [15]; at 100.0 µM 92%
inactive: [1]; at 1.2 µM -6% | [1]; at 3.7 µM -1% | [1]; at 11.0 µM -7% | [2]; at 1.2 µM -18% | [2]; at 3.7 µM -8% | [2]; at 11.0 µM -6% | [2]; at 33.0 µM 56% | [16]; at 1.2 µM -10% | [16]; at 3.7 µM 20% | [16]; at 11.0 µM 37% | [4]; at 1.2 µM -9% | [4]; at 3.7 µM -18% | [4]; at 11.0 µM 27% | [5]; at 1.2 µM -18% | [5]; at 3.7 µM -5% | [5]; at 11.0 µM 13% | [6]; at 1.2 µM -7% | [6]; at 3.7 µM -23% | [6]; at 11.0 µM 5% | [7]; [17] 16% | [8]; at 1.2 µM -1% | [8]; at 3.7 µM 8% | [8]; at 11.0 µM 17% | [8]; at 33.0 µM 46% | [10]; at 1.2 µM -20% | [10]; at 3.7 µM -5% | [10]; [17] 23% | [10]; at 11.0 µM 8% | [10]; at 33.0 µM 69% | [11]; at 1.2 µM -7% | [11]; at 3.7 µM -12% | [11]; at 11.0 µM 2% | [11]; at 33.0 µM 56% | [12]; at 1.2 µM -10% | [12]; at 3.7 µM 3% | [12]; at 11.0 µM 24% | [13]; at 1.2 µM -43% | [13]; at 3.7 µM -21% | [13]; at 11.0 µM 0% | [13]; at 33.0 µM 66% | [15]; at 1.2 µM -37% | [15]; at 3.7 µM -25% | [15]; at 11.0 µM -11% | [15]; at 33.0 µM 67%

COc1cc2cc3c4cc(OC)c(OC)cc4cc[n+]3c(C)c2cc1OC
active: [4]; [18] 92% | [5]; [17] 73% | [5]; [18] 83%
inactive: [1]; at 1.2 µM -21% | [1]; at 3.7 µM -21% | [1]; at 11.0 µM -16% | [1]; at 33.0 µM -20% | [1]; at 100.0 µM -13% | [2]; at 1.2 µM -33% | [2]; at 3.7 µM -31% | [2]; at 11.0 µM -32% | [2]; at 33.0 µM -37% | [2]; at 100.0 µM -31% | [16]; at 1.2 µM -18% | [16]; at 3.7 µM -17% | [16]; at 11.0 µM -21% | [16]; at 33.0 µM -20% | [16]; at 100.0 µM -26% | [4]; at 1.2 µM 5% | [4]; at 3.7 µM 1% | [4]; [17] 59% | [4]; at 11.0 µM 3% | [4]; at 33.0 µM 10% | [4]; at 50.0 µM 51.4% | [4]; at 100.0 µM 7% | [5]; at 1.2 µM -13% | [5]; at 3.7 µM -11% | [5]; at 11.0 µM -7% | [5]; at 33.0 µM -16% | [5]; at 50.0 µM 6.05%

From PubChem BioAssay (NCI)
